The record followed here is PubChem BioAssay (NCI).

SMILES strings stand for the structures. Compounds without any hit were thinned out: in the full panel of roughly 83,000, 20% have a hit.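 Each cell line was grown in a 96-well plate and treated with one concentration of compound for 48 hours. Values below 10 were considered active.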 Calls of active or inactive are those of the source.

This test concerns NCI-H460 lung. Briefly: NCI-60 one-dose screen, 48 h (100 = growth as untreated, 0 = no growth, -100 = all killed). The note with it: 10 µM unless noted.
Take `O=C(Nc1cccc2ccccc12)c1cc2ccccc2cc1O`: the growth is 7.16% (active). Then `COc1cc2c(O)n(CCCN3CCOCC3)c3c4cnc5cccc(c(=O)c3c2cc1OC)c54`, with 9.15% (active).

Regarding `C#CCNC(=O)CC[C@@H](C)[C@H]1CC[C@H]2[C@@H]3CC[C@@H]4CC(=O)CC[C@]4(C)[C@H]3CC[C@]12C`, the growth is -55.5% [100 µM] (active). With `COc1ccc(NC(=O)Nc2ccc(-c3cccnc3)cc2N2CCC(CO)CC2)cc1`, the growth was 60.1% (inactive). Take `CC1(C(=O)O)CCC(N)(C(=O)O)C1(C)C` (configuration not stated): the growth was 117% (inactive).

Regarding `COc1ncc(-c2ccc3nccc(C#CCCCCC(=O)NO)c3c2)cc1NS(=O)(=O)c1ccc(F)cc1F`, the growth is 6.53% (active). As to `O=C(O)CC1CCCCC1c1ccccc1` (configuration not stated), the growth was 119% (inactive). Then `CC(C)=CC/C=C(/C)[C@H]1CC[C@]2(C)[C@@H]1CC[C@@H]1[C@@]3(C)CCC(=O)NC(C)(C)[C@@H]3CC[C@]12C`, with -16.7% [100 µM] (active); and `Cc1nc(Cl)c2c(n1)N(C)c1ccc(Cl)cc1C(C)C2` (configuration not stated), with 92.3% (inactive). Then `Cc1ccc(N)c(O)c1`, with 100% (inactive); and `Nc1ccc(Cl)c([N+](=O)[O-])c1`, with 104% (inactive); and `O=[N+]([O-])c1cccc(N=NNc2cccc([N+](=O)[O-])c2)c1`, with 100% (inactive).

Consider `C=C(C)[C@@H]1CC[C@]2(C)[C@H](CC[C@@H]3[C@@H]([C@@](C)(O)CCC=C(C)C)CC[C@]32C)[C@@]1(C)CCC(=O)N1CCN(C)CC1`, for which the growth is -82.2% [100 µM] (active). Turning to `Cn1cc(-c2noc(C(=O)c3cn(C)c4ncc(Br)cc34)n2)c2ccccc21`, the growth was 99.8% (inactive).

As for `COc1cc(NCc2ccccc2O)c2ncccc2c1`, the growth was 97.3% (inactive). Then `Cc1ccc(C2=C/C(=C/c3ccc(Br)cc3)C(=O)N2CCc2ccc(S(N)(=O)=O)cc2)cc1`, with 100% (inactive). In the case of `Nc1nc(Nc2ccccc2)c2ncn(Cc3ccc4c(c3)OCO4)c2n1` it was 15.9% (inactive); in that of `O=C(CCCSc1nc(-c2ccccc2)cc(-c2ccccc2)n1)NO`, 6.46% (active); in that of `FC(F)(F)c1ccc2c(c1)Sc1ccccc1N2`, 104% (inactive). In the case of `O=C1NC(=O)C(Cc2ccccc2)(Cc2ccccc2)N1` it was 104% (inactive). Regarding `C=C(C)[C@@H]1CC[C@]2(C(=O)N3CCN(C)CC3)CC[C@]3(C)[C@H](CC[C@@H]4[C@@]5(C)C/C(=C/c6ccncc6)[C@H](O)C(C)(C)[C@@H]5CC[C@]43C)[C@@H]12`, the growth is -67.4% [100 µM] (active). `C[C@@H](NC(=O)[C@@H](CC(=O)N1CCC(N2CCCCC2)CC1)N1C(=O)[C@@H](N2C(=O)OC[C@@H]2c2ccccc2)[C@H]1/C=C/c1cccc(Cl)c1)c1ccccc1`: the growth is 13.3% (inactive). Then `N#C/C(=C(/O)CCCO)c1nc2ccccc2c(=O)[nH]1`, with 111% (inactive).

Consider `Cn1cc(-c2nnc(-c3cn(C)c4ncc(Br)cc34)s2)c2cc(Br)ccc21`, for which the growth was 99.4% (inactive). Take `CC1(C)CC[C@]2(C(=O)OC(=O)[C@]34CCC(C)(C)C[C@@H]3C3=CC[C@@H]5[C@@]6(C)CCC(=O)C(C)(C)[C@@H]6CC[C@@]5(C)[C@]3(C)CC4)CC[C@]3(C)C(=CC[C@@H]4[C@@]5(C)CCC(=O)C(C)(C)[C@@H]5CC[C@]43C)[C@H]2C1`: the growth was 58.3% [100 µM] (inactive). In the case of `Cn1cc(-c2noc(-c3cn(C)c4ncc(Br)cc34)n2)c2cc(Cl)ccc21` it was 25.8% (inactive). Then `CCc1cccc(Cl)c1`, with 110% (inactive); and `c1cc2ccc3cc2cc1CNCCN1CCNCc2ccc4ccc(cc4c2)CNCCN(CCNC3)CCNCc2ccc3ccc(cc3c2)CNCC1`, with 16.1% (inactive); and `COc1ccc(-c2cc(-c3ccccc3)nc(NCCNc3ccnc4cc(Cl)ccc34)n2)cc1`, with -60% (active). In the case of `O=C(N/N=C\c1cc(Cl)ccc1O)N/N=C/c1cc(Cl)ccc1O` it was 16.1% (inactive); in that of `O=C1Nc2ccccc2/C1=C/C(=O)c1ccc(N2CCCCC2)cc1`, 77.9% (inactive); in that of `O=c1c2c3c(sc2n2cnnc2n1Cc1ccccc1)CCCC3`, 97.7% (inactive). For the compound `Cn1c(=O)c(C#N)c(-c2ccco2)n2c(S(=O)(=O)Cc3ccccc3)nnc12`, the growth was 79.9% (inactive). In the case of `CCCCCn1sc(=O)n(Cc2ccc(CNC(=O)OCc3ccc4cccc(O)c4n3)cc2)c1=O`, the growth was 6.42% (active). Then `O=C(N/N=C/c1ccc([N+](=O)[O-])cc1)c1ccc(Br)o1`, with 105% (inactive); and `C=C(C)[C@@H]1CC[C@]2(COCCC#N)CC[C@]3(C)[C@H](CC[C@@H]4[C@@](C)(CCCNCCC#N)[C@H](C(=C)C)CC[C@]43C)[C@@H]12`, with 9.8% [100 µM] (active). In the case of `C=C(C)[C@@H]1CC[C@]2(C(=O)OC)CC[C@]3(C)[C@H](CC[C@@H]4[C@@]5(C)CC/C(=N\OCCC(=NCCC#N)NOCCC#N)C(C)(C)[C@@H]5CC[C@]43C)[C@@H]12` it was 4.22% [100 µM] (active).
